For assay [1], the target named is Tumor necrosis factor receptor superfamily member 10B (Homo sapiens) (UniProt O14763). Put plainly: caspase-8 TRAIL sensitization, hit retest, confirmation, cell-based, NB7+caspase-8, with/without TRAIL, luminescence panel (AID 651596). Particulars: NB7 neuroblastoma + caspase-8, TRAIL sensitization, luminescence viability, with TRAIL, mean of runs, at 10 µM, stronger effect = higher value.

Experiment in assay [2]: as above
Particulars: NB7 neuroblastoma + caspase-8, without TRAIL, luminescence viability, without TRAIL, mean of runs, at 10 µM.

Assay [3] deals with Tumor necrosis factor receptor superfamily member 10B (Homo sapiens) (UniProt O14763). Put plainly: TRAIL sensitizers in caspase-8 expressing neuroblastoma cells, dose response, NB7 cells plus caspase-8, luminescence, panel (AID 652002). Particulars: NB7 neuroblastoma +caspase-8, TRAIL sensitization, luminescence viability, NB7+Caspase-8, with TRAIL, run 1; at 12.5 µM (top of the series).

The target is the same in assay [4]. The description is as above. As to conditions: NB7 neuroblastoma +caspase-8, TRAIL sensitization, luminescence viability, NB7+Caspase-8, with TRAIL, run 2; at 12.5 µM (top of the series).
Experiment in assay [5]: as above
Particulars: NB7 neuroblastoma +caspase-8, no TRAIL, compound-alone cytotoxicity counter-screen, luminescence viability, NB7+Caspase-8, run 1; at 12.5 µM (top of the series) unless noted.

Experiment in assay [6]: as above
As to conditions: NB7 neuroblastoma +caspase-8, no TRAIL, compound-alone cytotoxicity counter-screen, luminescence viability, NB7+Caspase-8, run 2; at 12.5 µM (top of the series) unless noted.

In assay [7] the target is COP9 signalosome complex subunit 5 (Homo sapiens) (UniProt Q92905). Put plainly: Csn5 deneddylation inhibitors, confirmation, biochemical, fluorescence polarization, single concentration, SCF-Nedd8OG substrate (AID 720654; in the data active = inhibition above about 50%;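 also: 0% = DMSO with enzyme and 100% = no enzyme wells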). As to conditions: Csn5 deneddylation of SCF-Nedd8OG, 90 min, at 16.6 µM, stronger effect = higher value. For orientation: Fluorescence polarisation rises when a labelled molecule tumbles more slowly, as on binding a larger partner.
COP9 signalosome complex subunit 5 (Homo sapiens), sequence (Q92905 whole entry, looked up, one chain of several): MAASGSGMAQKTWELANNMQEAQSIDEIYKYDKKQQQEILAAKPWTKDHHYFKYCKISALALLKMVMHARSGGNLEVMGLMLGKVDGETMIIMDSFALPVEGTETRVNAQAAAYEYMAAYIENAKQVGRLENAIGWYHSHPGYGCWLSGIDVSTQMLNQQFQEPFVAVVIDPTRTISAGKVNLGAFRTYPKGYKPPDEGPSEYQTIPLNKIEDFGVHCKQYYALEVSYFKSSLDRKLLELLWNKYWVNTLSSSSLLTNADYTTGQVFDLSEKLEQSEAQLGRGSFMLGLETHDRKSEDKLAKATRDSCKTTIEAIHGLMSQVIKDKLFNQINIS

In assay [8] the target is 72 kDa type IV collagenase (Homo sapiens) (UniProt P08253). In words: MMP-2 protease inhibition counter-screen, confirmation, counter-screen for CSN deneddylation inhibitor project, biochemical, fluorescence, single concentration (AID 720655;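 active = corrected plate-normalized z-score of 5 or more, or -5 or less, or inhibition of 15% or more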;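 also: plate controls were DMSO wells with enzyme for no effect and buffer wells lacking MMP-2 for full effect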). Particulars: recombinant MMP-2, FRET substrate fluorescence, 60 min; at 16.6 µM. For orientation: A counterscreen serves to expose hits that act by an unwanted route or on another target.
72 kDa type IV collagenase (Homo sapiens), sequence (P08253 whole entry, looked up): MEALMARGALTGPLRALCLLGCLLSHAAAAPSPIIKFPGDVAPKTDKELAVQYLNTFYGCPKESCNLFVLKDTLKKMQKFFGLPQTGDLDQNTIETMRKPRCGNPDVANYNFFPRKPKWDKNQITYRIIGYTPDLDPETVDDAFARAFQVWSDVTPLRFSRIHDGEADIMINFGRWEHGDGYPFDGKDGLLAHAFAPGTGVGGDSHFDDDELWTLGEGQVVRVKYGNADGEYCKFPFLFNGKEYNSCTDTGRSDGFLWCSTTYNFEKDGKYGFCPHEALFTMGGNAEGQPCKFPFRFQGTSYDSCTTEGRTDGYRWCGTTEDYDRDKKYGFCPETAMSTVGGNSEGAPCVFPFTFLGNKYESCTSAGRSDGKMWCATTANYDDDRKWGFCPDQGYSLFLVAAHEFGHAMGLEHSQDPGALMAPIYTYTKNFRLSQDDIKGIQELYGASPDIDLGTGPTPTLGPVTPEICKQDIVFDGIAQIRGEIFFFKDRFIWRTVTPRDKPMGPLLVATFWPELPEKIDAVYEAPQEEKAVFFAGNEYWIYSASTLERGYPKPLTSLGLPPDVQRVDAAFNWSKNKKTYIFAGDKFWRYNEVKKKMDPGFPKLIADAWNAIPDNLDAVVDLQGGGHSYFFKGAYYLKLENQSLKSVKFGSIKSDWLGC

Assay [9] deals with Prothrombin (Bos taurus) (UniProt P00735). Put plainly: bovine thrombin inhibition counter-screen, confirmation, counter-screen for CSN deneddylation inhibitor project, biochemical, fluorescence polarization, single concentration (AID 720656;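 active = inhibition at or above a set limit, with a fluorescence interference ratio between 0.5 and a set maximum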). Particulars: bovine thrombin cleavage of Ub4-pepOG, at 16.6 µM, stronger effect = higher value.
Prothrombin (Bos taurus), sequence (P00735 whole entry, looked up): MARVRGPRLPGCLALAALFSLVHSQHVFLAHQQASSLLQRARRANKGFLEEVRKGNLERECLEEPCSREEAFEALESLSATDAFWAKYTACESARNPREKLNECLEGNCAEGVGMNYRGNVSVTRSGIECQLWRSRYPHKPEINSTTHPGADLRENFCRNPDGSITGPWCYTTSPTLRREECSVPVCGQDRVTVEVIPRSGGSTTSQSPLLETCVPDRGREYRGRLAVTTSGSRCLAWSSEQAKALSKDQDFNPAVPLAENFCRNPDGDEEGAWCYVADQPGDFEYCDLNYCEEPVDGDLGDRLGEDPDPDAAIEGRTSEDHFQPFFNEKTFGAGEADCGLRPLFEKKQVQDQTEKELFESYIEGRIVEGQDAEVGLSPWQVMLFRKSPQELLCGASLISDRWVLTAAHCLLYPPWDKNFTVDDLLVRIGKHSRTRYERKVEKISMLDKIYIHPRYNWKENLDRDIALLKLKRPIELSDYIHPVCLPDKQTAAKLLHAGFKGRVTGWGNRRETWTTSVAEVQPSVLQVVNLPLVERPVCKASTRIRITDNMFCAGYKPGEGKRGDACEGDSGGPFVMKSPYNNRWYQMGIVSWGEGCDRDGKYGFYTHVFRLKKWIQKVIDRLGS

SMILES strings stand for the structures. The list shows a part of the results. Calls of active or inactive are those of the source. Rule as the data show it, unless noted: active = activity above about 50%; inactive = the rest.

Tumor necrosis factor receptor superfamily member 10B (Homo sapiens), sequence (O14763 whole entry, looked up): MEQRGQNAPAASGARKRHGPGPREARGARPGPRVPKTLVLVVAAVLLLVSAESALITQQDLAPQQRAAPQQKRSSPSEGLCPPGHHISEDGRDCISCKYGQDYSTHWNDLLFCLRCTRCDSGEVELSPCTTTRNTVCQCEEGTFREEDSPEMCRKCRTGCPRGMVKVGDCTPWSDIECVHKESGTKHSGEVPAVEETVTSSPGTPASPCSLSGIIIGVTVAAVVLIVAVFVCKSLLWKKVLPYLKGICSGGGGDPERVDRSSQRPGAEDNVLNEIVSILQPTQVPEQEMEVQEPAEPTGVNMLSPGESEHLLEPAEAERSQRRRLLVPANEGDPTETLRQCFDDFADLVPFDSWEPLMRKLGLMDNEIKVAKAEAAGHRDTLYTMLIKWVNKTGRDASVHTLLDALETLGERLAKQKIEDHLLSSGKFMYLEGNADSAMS

For the molecule `O=C(c1cnc(Cl)c(Cl)c1)N1CCN(S(=O)(=O)c2ccc3ccccc3c2)CC1`, the activity in assay [1] is 45.5%; in assay [2], 25.1%. Moreover, the activity, % sensitization was -9.83% in assay [3], -9.66% in assay [4], 3.76% in assay [5] and -5.02% in assay [6].
As to `C/C(=N\NC(=O)c1n[nH]c2c1CCC2)c1ccco1`, the activity in assay [1] is 55.8%; in assay [2], 51.4%. Also, the activity, % sensitization is 28.7% in [3], 33.5% in assay [4], 27.9% in [5] and 24.1% in assay [6].
For `C/C(=N\NC(=O)c1csc(C)c1C)c1ccco1`, the activity in assay [1] came to 46.9%; in assay [2] it was 40.4%. For the same molecule, the activity, % sensitization in assay [3] is 34.8%; in assay [4], 13.8%; in assay [5], 22.5%; in assay [6], -4.13%.
As to `CN(C)c1ccc(N/C=C/C(=O)c2ccco2)cc1`, the activity in assay [1] is 62.6%; in assay [2], 22.4%. Further, the activity, % sensitization in [3] was found to be 53.8%; in [4] it was 49.4%; in assay [5], 18.4%; in [6], 43.5%.
As to `CCN(CC)c1ccc(NC(=O)Nc2ccccc2)cc1`, the activity is 52% in assay [1] and 47% in assay [2]. Besides, the activity, % sensitization in [3] stood at 37.6%; in assay [4], 44.7%; in [5], 12%; in assay [6], 31.2%.
With `CCN(CC)c1ccc(/C=N/NC(=O)c2ccco2)cc1`, the activity in assay [1] amounted to 56.5%; in [2] it was 53.3%. Moreover, the activity, % sensitization in [3] came out at 25%; in [4], 39.3%; in assay [5], 34%; in assay [6], 23.6%.
Take `O=C(N/N=C/c1cccc(OC(=O)c2ccco2)c1)c1ccc(F)cc1`: the activity in assay [1] was found to be 57.1%; in [2] it was 28.9%. Also, the activity, % sensitization in assay [3] came out at 54.4%; in assay [4] it was 46.3%; in assay [5] it was 49.2%; in assay [6] it was 40.8%.
Take `COc1ccc(-c2cc(C(=O)OCC(=O)Nc3ccc4c(c3)OCO4)c3ccccc3n2)cc1`: the activity in assay [1] amounted to 54.6%; in assay [2] it was 48.5%. Moreover, the activity, % sensitization in assay [3] was 31.3%; in assay [4], 43.9%; in assay [5], 34.3%; in assay [6], 46.2%.
Consider `CC(C)C[C@H](NC(=O)c1nc[nH]c1C(=O)N[C@@H](CCCCNC(=O)OC(C)(C)C)C(=O)OC(C)(C)C)C(=O)OCc1ccccc1`, for which the activity in assay [1] was 77.7%; in assay [2], 20.4%. For the same molecule, the activity, % sensitization in [3] is -36.8%; in assay [4] it was -15.7%; in assay [5], -4.5%; in assay [6], -28.8%.
For `C=Cc1ccc(Cn2c(C)c(C(=O)NCc3cccc(C(F)(F)F)c3)sc2=O)cc1`, the activity stood at 60.2% in assay [1] and 20.5% in assay [2]. Moreover, the activity, % sensitization in assay [3] was -5.7%; in assay [4], -12.9%; in assay [5], 5.05%; in assay [6] it was 6.45%.
In the case of `COCCNC(=O)c1cc(-c2ccc(-c3ccccc3)cc2)nc2ccccc12`, the activity in assay [1] came out at 57.7%; in assay [2], 44.5%. Further, the activity, % sensitization in [3] was 36.7%; in assay [4] it was 40.6%; in assay [5], 51%; in assay [6], 41.3%.
Take `COc1ccc(/C=N/Nc2nc3ccccc3c(=O)n2-c2ccccc2)cc1OC`: the activity in assay [1] worked out at 62.5%; in assay [2], 48.6%. Further, the activity, % sensitization was 47.9% in assay [3], 45.1% in assay [4], 41% in [5] and 44.3% in [6].
In the case of `CSc1nc(N)n2nc(-c3ccc(Cl)cc3)cc2n1`, the activity in assay [1] worked out at 63.9%; in assay [2], 45.2%. Further, the activity, % sensitization was -2.8% in [3], -10.2% in assay [4], 0.419% in [5] and -17.1% in assay [6].
Turning to `CCCCC1CCC(C(=O)N(CCC(C)C)c2c(N)n(CCCC)c(=O)[nH]c2=O)CC1` (configuration not stated), the activity in assay [1] was found to be 90.3%; in [2], 39.2%. The activity, % sensitization in assay [3] is -14.2%; in [4], -10.1%; in assay [5] it was -5.24%; in assay [6] it was -5.58%.
With `COC(=O)[C@]12CCCCC=C1N(Cc1cccc3ccccc13)C(=O)[C@H](CC(=O)NCc1ccc(OC)c(OC)c1)C2`, the activity in assay [1] came to 66.4%; in assay [2] it was 53%. Besides, the activity, % sensitization in assay [3] is 24.8%; in assay [4], 43%; in [5], 16.7%; in assay [6], 36.7%.
As for `Cc1c(P(=S)(c2ccccc2)c2ccccc2)[n+]2ccccc2n1CCc1ccccc1`, the activity was found to be 52% in [1] and 44.7% in assay [2]. Also, the activity, % sensitization was found to be 3.09% in assay [3], 9.7% in [4], 3.44% in assay [5] and 9.46% in [6].
Regarding `COc1ccc2[nH]c3c(C)c4cc[n+](C)cc4c(C)c3c2c1`, the inhibition – broadly, the drop in the measured response relative to a control, in per cent – in assay [7] was -33.2% (inactive); in assay [8], -35.8% (active); in [9], 12.2% (inactive).
Turning to `Cn1nnc(NC(=O)c2ccc(C(C)(C)C)cc2)n1`, the activity in [1] was 58.1%; in assay [2] it was 51.8%. Further, the activity, % sensitization in [3] was 47.5%; in assay [4], 61.4%; in assay [5], -4.98%; in assay [6], 39.7%.
With `O=C(NC(=S)Nc1nc2c(s1)CCCC2)c1ccccc1`, the figures for the activity in [1] and in [2] were 69.8% and 47.3%, respectively. Further, the activity, % sensitization in assay [3] was -8.98%; in [4], 47.5%; in assay [5] it was 2.65%; in [6] it was -0.817%.
Consider `C=CCC1=C/C(=C\c2c(N)n3nc(CC(=O)N4CCOCC4)sc3nc2=O)C=C(OC)C1=O`, for which the inhibition in assay [7] is 16.7% (inactive); in assay [8] it was -4.68% (inactive); in [9] it was 72.6% (active).
Take `O=c1[nH]c(N/N=C\c2ccc3c(c2)OCO3)nc2ccccc12`: the activity in assay [1] worked out at 53.6%; in assay [2] it was 50.5%. The activity, % sensitization stood at 33.9% in assay [3], 44.5% in [4], 38.2% in assay [5] and 35.1% in [6].
Take `CN(C)S(=O)(=O)c1ccc(C(=O)Nc2nnc(SCC(=O)NCC3CCCO3)s2)cc1` (configuration not stated): the values for the activity in assay [1] and in assay [2] were 49.1% and 38.5%, respectively. Besides, the activity, % sensitization was determined as 30% in assay [3], 32.3% in assay [4], 4.27% in assay [5] and 28.4% in assay [6].
For `Fc1ccc(-c2cnn3c(-c4ccncc4)ccnc23)cc1`, the activity in [1] is 49.5%; in [2] it was 48.7%. Also, the activity, % sensitization was -13.8% in [3], -2.37% in [4], 13.2% in [5] and -12.3% in assay [6].
For the molecule `O=C1CCCc2nc(N3CCc4ccccc43)ncc21`, the activity in assay [1] is 45.5%; in [2], 25.6%. Besides, the activity, % sensitization is 22.4% in [3], -9.35% in [4], 0.829% in assay [5] and -3.85% in assay [6].
As to `COC(=O)c1ccc(/C=C(\C#N)c2ccccn2)cc1`, the activity in [1] amounted to 51%; in [2], 40.8%. In addition, the activity, % sensitization is -7.25% in assay [3], -19.4% in assay [4], -8.36% in assay [5] and -11% in [6].
For the molecule `Cc1cc(NC(=O)C2CCCC2)nc2c1c(=O)oc1ccccc12`, the activity was found to be 68.7% in assay [1] and 50.2% in assay [2]. For the same molecule, the activity, % sensitization in [3] was 15%; in assay [4], -6.85%; in assay [5], 0.143%; in assay [6] it was 17.1%.
As for `C#CC(=O)CC1(CN(Cc2ccccc2)C(=O)OC(C)(C)C)CCCCC1`, the activity in assay [1] turned out to be 97.7%; in assay [2] it was 49.4%. Further, the activity, % sensitization in [3] was 78.9%; in assay [4] it was 34.5%; in assay [5], 89.9%; in [6] it was 57.8%.
For `Nc1ccccc1C(=O)NN=Cc1cccc([N+](=O)[O-])c1`, the activity in assay [1] is 66.6%; in [2], 42.9%. The activity, % sensitization was 44.8% in assay [3], 53.8% in assay [4], -5.65% in assay [5] and 35.3% in assay [6].
On to `COc1ccc(-c2noc(-c3ccc4c(c3)OCO4)n2)cc1`, for which, in assay [2], the activity turned out to be 49.9%.
In the case of `O=C(CSc1nc2ccccc2c(=O)[nH]1)Nc1nc(-c2ccc(Br)cc2)cs1`, the inhibition in assay [7] is 105% (active); in assay [8], 16.9% (active); in assay [9], -37.2% (inactive).
With `Cc1ccc(N=C/C(C(=O)C(F)(F)F)=C(\O)c2cccs2)cc1`, the activity amounted to 56.1% in assay [1] and 53.8% in assay [2]. The activity, % sensitization in [3] is 83.3%; in assay [4], 63.5%; in [5], -0.893%; in assay [6] it was 77.5%.
